The list is not random: actives were taken first. Their share in the collection is about 27%.
CYP2C19 act: increases human CYP2C19 enzyme activity | P33261 | recombinant CYP2C19, luciferin-H EGE luminescence; hits give high values; 0 = fully inhibited enzyme, 1 = untreated enzyme | activation factor at 5 µM | 96,000 tested, under 10 active | AID 1025;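 active = activation factor of at least 2 at 5 µM in the primary screen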
CYP2C9 act: increases human cytochrome P450 2C9 activity. recombinant CYP2C9, luciferin-H conversion, luminescence; hits give high values; factor 1 = untreated enzyme, 0 = blocked. activation factor at 5 µM. 96,000 tested, 1.4% active. P11712;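 active = activation factor of 2 or more for CYP2C9 at a 5 µM dose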
Target sequence (P11712 whole entry, looked up): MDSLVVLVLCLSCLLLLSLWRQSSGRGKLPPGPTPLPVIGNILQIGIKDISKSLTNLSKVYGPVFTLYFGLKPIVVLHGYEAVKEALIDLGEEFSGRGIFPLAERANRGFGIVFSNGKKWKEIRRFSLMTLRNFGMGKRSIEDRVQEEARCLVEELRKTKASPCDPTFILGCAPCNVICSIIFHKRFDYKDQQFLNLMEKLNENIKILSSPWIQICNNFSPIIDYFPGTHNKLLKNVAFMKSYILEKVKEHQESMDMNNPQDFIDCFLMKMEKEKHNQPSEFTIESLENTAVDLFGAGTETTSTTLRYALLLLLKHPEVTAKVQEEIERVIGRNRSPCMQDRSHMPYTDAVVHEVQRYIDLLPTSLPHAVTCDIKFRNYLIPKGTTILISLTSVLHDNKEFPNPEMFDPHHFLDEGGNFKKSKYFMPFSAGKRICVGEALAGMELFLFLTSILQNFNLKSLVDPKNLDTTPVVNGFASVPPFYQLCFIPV
CYP2C9 inhib: inhibitors of human CYP2C9; P11712; CYP2C9 Supersomes, luciferin-H conversion, luminescence; inhibition, % at 5 µM; 96,000 tested, 20% active;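 active = blocking of liver enzyme CYP2C9 beyond about 50% at 5 µM, limit read from the data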
CYP2C19 inhib: human CYP2C19 inhibition. 96,000 tested, 21% active. CYP2C19 Supersomes, luciferin-H EGE luminescence, 30 min. P33261. inhibition, % at 5 µM;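 active = CYP2C19 inhibition above a set limit at 5 µM in the primary screen, cut at about 50% in these data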
sEH activator: soluble epoxide hydrolase (human) activation. 91,000 tested, 0.04% active. AID 717. purified human sEH enzymatic activity, activator screen. activation, % at 2 µM. P34913; in the data active = activation above about 37%
sEH inhibitor: soluble epoxide hydrolase (human) inhibition. recombinant human sEH enzymatic activity assay. inhibition, % at 2 µM. 91,000 tested, 0.34% active; in the data active = inhibition above about 80%
A number is an active result; 0 = inactive; - = no result given.

SMILES	CYP2C19 act	CYP2C9 act	CYP2C9 inhib	CYP2C19 inhib	sEH activator	sEH inhibitor
CC(=O)c1ccc(NC(=O)Nc2cccc(Cl)c2)cc1	0	0	0	0	0	0
Cc1ccc(F)cc1NC(=O)c1c(-c2ccccc2)noc1C	0	0	0	52.6	0	0
COC(=O)CC1SC(=O)NC1=Nc1ccccc1 (stereo not given)	0	0	0	0	0	0
Cc1ccnc(SCC(=O)N2CCN(c3ccccc3)CC2)n1	-	-	-	-	0	0
O=C(NCCc1c[nH]c2ccccc12)C1Cc2ccccc2CN1C(=O)c1ccco1 (stereo not given)	0	0	63	95	0	0
CCCN(CCC)S(=O)(=O)c1cc(Br)cc2c1N(C(=O)CC)CC2	0	0	0	0	-	-
CCC(=O)Nc1ccccc1Oc1ccccc1	0	0	0	0	0	0
C1=Nc2c(Nc3ccccc3)ncnc2Oc2ccccc21	0	0	62	54	0	0
Cc1cccc(-c2cc3nc4c(c(NCc5ccco5)n3n2)CCCC4)c1	0	0	0	0	0	0
N=c1c(C(=O)NCc2ccco2)cc2c(=O)n3ccccc3nc2n1Cc1ccc(Cl)cc1	0	0	64.5	0	0	0
Cc1ccccc1CSCCNC(=O)CCSc1ccccc1	0	0	76	0	0	81
COc1ccc(-c2cc(C(F)(F)F)nc(SCC(=O)NCc3ccco3)n2)cc1OC	-	-	-	-	0	0
O=c1c2ccccc2[nH]c(=S)n1Cc1cccnc1	0	0	0	82	-	-
Cc1onc(-c2ccccc2Cl)c1C(=O)Nc1nnc(C(C)C)s1	0	0	59	0	-	-
Cc1cc2c(c(=O)o1)C(Cc1ccccc1)C(C#N)=C(N)O2 (stereo not given)	0	0	63.0	86.5	0	0
COc1ccc(OC(C)C(=O)N2CCc3ccccc3C2)cc1 (stereo not given)	0	0	0	52	0	0
CCc1ccc(CCC(=O)Nc2ccc(C(C)=O)cc2)o1	-	-	-	-	0	0
COc1ccc(OC)c(NC(=O)c2cn(C)c(=O)c3cc(OC)c(OC)cc23)c1	0	0	74	0	0	0
CCOC(=O)c1c(C)c(C(=O)NCC2CCCO2)c(C)n1C (stereo not given)	0	0	0	0	0	0
COc1ccccc1Oc1ccc2c(c1)C(=O)N(c1ccc(Br)c3cccnc13)C2=O	0	0	0	0	0	0
Cn1c(-c2ccccc2)cnc1SCC(=O)NCc1ccco1	0	0	0	0	0	0
COC(=O)c1cc(NC(=O)Cn2c(=O)cnc3ccccc32)cc(C(=O)OC)c1	0	0	89	0	0	0
O=C(c1ccc(Br)o1)N1CCN(c2ccc(F)cc2)CC1	0	0	0	95.0	0	0
O=C(Nc1nnc(CC(=O)N2CCOCC2)s1)C1COc2ccccc2O1 (stereo not given)	0	0	0	0	0	0
CN(C)c1ccc(N=Cc2nc(-c3ccccc3)oc2O)cc1	0	0	0	50	0	0
SMILES	CYP2C19 act	CYP2C9 act	CYP2C9 inhib	CYP2C19 inhib	sEH activator	sEH inhibitor
COC(=O)[C@H](C)NC(=O)COc1ccccc1	0	0	0	0	0	0
CCc1ccc(NC2=NCC(=O)N2c2ccc3c(c2)OCCO3)cc1	-	-	-	-	0	0
CS(=O)(=O)N1CCC(C(=O)NCc2ccncc2)CC1	0	0	59.4	0	0	0
COc1ccccc1NC(=O)N1CCCC(c2nc3c(nnn3Cc3ccc(C)cc3)c(=O)[nH]2)C1 (stereo not given)	0	0	0	67	0	0
Cc1ccc(C(C)C)cc1OCCOCCN1CCCC1	0	0	0	0	0	0
COc1cc(NC(=O)c2ccco2)c(OC)cc1NC(=O)Nc1ccccc1Cl	0	0	59.9	84.7	0	0
C=CCn1c(SCc2ccc(C#N)cc2)nnc1-c1cccc(OC)c1	0	0	64	91	0	0
O=C(CN1CCCN(S(=O)(=O)c2ccc(Br)cc2)CC1)Nc1ccc2cn[nH]c2c1	-	-	-	-	0	0
CCOC(=O)SC1=N/C(=C\c2ccc(N(C)C)cc2)C(=O)S1	0	0	68	0	0	0
COC(=O)Cn1ncc2c3ccccc3n(Cc3ccccc3)c2c1=O	0	0	0	0	0	0
CCOC(=O)C1CCN(C(=O)c2ccc3c(c2)OCO3)CC1	0	0	0	0	-	-

Source: PubChem BioAssay (several laboratories)
